# Shown are actives, neighbours in structure and some others; about 7.9% of the full set was active somewhere.
# Marburg entry inh: qHTS for inhibitors of binding or entry into cells for Marburg Virus | Marburg virus pseudotyped entry inhibition, cell reporter | Potency, µM (top dose mostly 37.8 µM), for inactives: at the highest dose activity change, negative = inhibition, most hits filed as inhibitors | hit rate 1.8% among 300,000 | AID 540276, 2011; calls by dose curve; tested in HEK293 cells; note: potency is the fitted concentration of half-maximal effect
# Lassa entry inh: qHTS for Inhibitors of binding or entry into cells for Lassa Virus | Lassa virus pseudotype entry inhibition, cell reporter | Potency, µM (top dose mostly 37.9 µM), for the others: at the top dose activity change, negative = inhibition, usual class: inhibitors | hit rate 1.2% among 300,000 | AID 540256, 2011; calls by dose curve; tested in HEK293 cells; note: potency is the fitted concentration of half-maximal effect; nearly all actives have a fitted effect of over 50% in size
# FMDV antiviral: High Throughput Screening for Foot and Mouth Disease Virus Antivirals. hit rate 1.2% among 410,000. AID 1159524, 2015. Potency, µM (top dose mostly 57.9 µM), for the others: at the top dose activity change, negative = inhibition, hits mostly inhibitors. FMDV antiviral cell-based qHTS; calls by dose curve; tested in HEK293T cells; note: read-out not given here; potency is the fitted concentration of half-maximal effect; nearly all actives have a fitted effect of over 45% in size
# HCMV inh: qHTS Assay for inhibitors of the human cytomegalovirus (HCMV); HFF cells, HCMV-luciferase reporter, 72 h; stronger effect = lower value; activity change, negative = inhibition, % at 57.5 µM; hit rate 4.5% among 410,000; AID 1259415, 2018; in the data active = activity change below about -60%; inconclusive = no clear call, values can overlap the other calls; inactive = above about -39%
#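 Two compound doses tested in HFFs infected with HCMV-luciferase, MOI 1 PFU/cell, 72 h at 37C. Lysate luminescence read with OneGlo; data normalized against buffer-only and 10uM Salinomycin inhibitor controls.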
# HCV inhibitor: qHTS Assay for Inhibitors of Hepatitis C Virus (HCV). Huh7.5.1 HCVcc-Cre infection, luciferase reporter, 44 h. Potency, µM (series often up to 41.8 µM), for the others: at the highest dose activity change, negative = inhibition, most hits filed as inhibitors. hit rate 3.4% among 340,000; active = well fitted inhibition curve with a large enough effect; inconclusive = small, poorly fitted or top-dose-only effect, or another doubt; inactive = no such curve, though single readings can be large or run the other way; note: potency is the fitted concentration of half-maximal effect
#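 After 44 h co-culture of compound, cells and HCVcc-Cre (~0.5 moi), substrate is added for 15 min at room temperature and luciferase measured over 15 sec. Cells were seeded at 1,000/well and pre-cultured 4 h.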
# The depositor's hits bear a star; ? = inconclusive; nt = not tested or not shown; ! = repeats disagree; [ ] = another dose, or the depositor's remark. % is set by controls: 0 for no effect and ±100 for the full control effect.
SMILES,Marburg entry inh,Lassa entry inh,FMDV antiviral,HCMV inh,HCV inhibitor
O=C(Nc1ccncc1)c1cncc(Br)c1,2%,-8%,2%,-32,17%
N#CC1=C2SCC(O)(c3ccccc3)N2C(=O)CC1c1cccs1 (configuration not stated),0.033µM*!,?,?,-6,?
CCCCCCN(CCCCCC)C(=O)Cc1c(-c2ccc(F)cc2)[nH]c2ccccc12,9.2µM*,9.2µM*,-19%,-5,?
Cc1ccc(C)c(S(=O)(=O)N2CCN(C(=O)c3ccc(N4CCCC4)c([N+](=O)[O-])c3)CC2)c1,-11%[46.1 µM],-16%[46.1 µM],-21%,-3,0%
CCOC(=O)c1sc(NC(=O)c2ccc(OC(C)=O)cc2)nc1C,?,nt,37%,-82*,?
Cc1ccc([N+](=O)[O-])cc1S(=O)(=O)NCC1COc2ccccc2O1 (configuration not stated),nt,nt,12%,-68*,?
COC(=O)c1ccc(Cn2c(=O)cc(C)c3c(C)nn(C)c32)cc1,nt,1%[46.1 µM],?,4,nt
Cc1ccc(OCc2nnc(SCc3cc(=O)[nH]c4ccccc34)o2)cc1,-8%,-19%,?,60,-13%
C/C(N)=C(/C#N)C(=O)CSc1nnc(-c2ccccc2Br)o1,6.3µM*,?,-18%,46,-2%
O=C(NN(c1ccccc1)c1ccccc1)c1ccc([N+](=O)[O-])o1,?,-17%[46.1 µM],0%,-93*,?
CCN(CCn1cccn1)C(=O)CC1C(=O)NCCN1CCc1ccccc1 (configuration not stated),-8%,14%,-10%,9,23%
Cc1nc2c(c(C)nn2-c2ccccc2)c(C)c1CCC(=O)Nc1ccc(F)cc1,-8%[46.1 µM],25%[46.1 µM],?,-30,nt
COc1ccc2nc(SCC(=O)Nc3c(C)cccc3C)[nH]c2c1,-9%,-6%,-21%,-39,-2%
Cc1cccc2c(=O)cc(C(F)(F)F)[nH]c12,0%[46.1 µM],-3%[46.1 µM],?,-5,-11%
COc1ccc(C(=O)Nc2nc3ccccc3[nH]2)cc1,?,?,-84%,-33,-13%
C=CCOC(=O)N[C@H](c1ccc2ccccc2c1)[C@H](C)C=CCC(=O)OC,-4%[14.2 µM],?,nt,nt,nt
CCOC(=O)c1c(N)sc(C(N)=O)c1C,4%[46.1 µM],10%,20%,-3,11%
Cc1cccc(C)c1OCC(=O)Nc1cccc(S(=O)(=O)N2CCCC2)c1,?,?,-12%,-24,8.9µM*
O=C(NCC1CC1)c1nnc2n1CCN(C(=O)c1cccc3c1OCCO3)C2,nt,nt,nt,11,nt
C=C1CCC[C@]2(C)C[C@H]3OC(=O)C(CN[C@@H](C)c4ccccc4)[C@H]3CC12 (some centres not stated),?,?,-24%,-64*,?
CN(/N=C/c1cc(Br)cc(Br)c1O)c1cccc(C(F)(F)F)n1,-18%,?,?,-65*,-15%
Cc1cccc(-c2cc(C(=O)Nc3ccc4c(c3)OCCO4)c3ccccc3n2)c1,-29%,-24%,0%,-37,?
Cn1nc(C(=O)OCC(=O)Nc2ccccc2OC(F)F)c2ccccc2c1=O,nt,nt,-23%,29,?
CC(C)c1ccc(NC(=O)N[C@H]2CC[C@@]34CCCN3C(=O)CCC[C@H]4[C@H]2C)cc1,nt,nt,nt,-13,nt
O=C(NCc1ccco1)C1CCN(C(=O)c2ccc(Cl)cc2)CC1,nt,nt,-22%,-10,18%
SMILES,Marburg entry inh,Lassa entry inh,FMDV antiviral,HCMV inh,HCV inhibitor
COc1ccc(/C=N/NC(=O)c2nc(-c3ccccc3)cc(-c3ccccc3)n2)cc1O,18µM*,?,-10%,27,?
COc1ccc(-c2nnc(COc3ccc4ccccc4c3)o2)cc1OC,?,21µM*,-19%,-8,?
O=C(c1ccc(F)cc1F)N1CCCC(c2nc(-c3ccc(F)cc3)no2)C1 (configuration not stated),-29%[46.1 µM],?,-36%,-22,11µM*
CC(C)Cc1ccc(C(C)C(=O)Nc2cccnc2)cc1 (configuration not stated),?,1%[46.1 µM],-26%,-78*,3.2µM*
Cn1c(SCC2CCCO2)nnc1C1CCN(Cc2ccco2)CC1 (configuration not stated),nt,nt,-2%,nt,nt
CC1CCN(CC(=O)N2CCCc3c2c(=O)oc2ccc(OCc4ccccc4)cc32)CC1,7.1µM*,0.63µM*!,?,-9,?
